This passage reports inhibition results from PubChem BioAssay AID1578 (Sanford-Burnham Center for Chemical Genomics, 2009).

Out of some 290,000 compounds screened, about 3,000 (1%) were called active. This excerpt belongs to a sample that is enriched for actives. Values without a mark were called inactive. Cut-off read from the data, not from the text of the source: active = inhibition mostly above about 36% (no sharp cut-off); inactive = mostly below about 34%.

A short description of the experiment: inhibition of NOD1-driven NF-kB reporter – cell-based, luminescence, uHTS, primary screen (AID 1578).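 Note: HEK-293T reporter cells stimulated with the NOD1 agonist gamma-tri-DAP.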 Conditions: NOD1-driven NF-kB luciferase reporter cells, at 4 µM, stronger effect = higher value. In general terms: In a reporter assay the amount or activity of a reporter protein is the signal.
In general, inhibition refers to the change of the read-out against control, counted positive when it falls. Turning to `O=C(Nc1ccc(N2CCCCC2)cc1)c1cccnc1Cl`, the inhibition is -28%.

On to `COC(=O)c1ccccc1NS(=O)(=O)c1ccc(NC(C)=O)cc1`, for which the inhibition is 0.6%.

For the compound `COc1ccc(-c2nc(CN3CCN(c4ccccc4OC)CC3)c(C)o2)cc1`, the inhibition is -31.1%.

As for `O=S(=O)(O)c1cccc2c(N=Nc3ccc(O)c4ncccc34)cccc12`, the inhibition is 25.1%.

Regarding `C=CCN(CC=C)C(=O)c1ccc(OC2CCN(S(=O)(=O)N(C)C)CC2)cc1`, the inhibition is -27.3%.

Take `Cc1nnc(NC(=O)c2sc3ccccc3c2Cl)s1`: the inhibition was -46.1%.

Turning to `O=C(Nc1sc2c(c1C(=O)O)CCC2)c1ccccc1`, the inhibition was 26.9%.

`CN(Cc1ccccc1)C(=O)c1ccccc1NC(=O)c1ccco1`: the inhibition was 54.5% (active).

With `CCN(CC)CCCNC1=C(Cl)C(=O)c2ccccc2C1=O`, the inhibition was 98.9% (active).

For `Cc1ccc(NC(=O)c2cncc(Br)c2)nc1`, the inhibition is -55.8%.

Consider `CC(C)Sc1nnc(NC(=O)C2CC2)s1`, for which the inhibition was 37.9% (active).

For the compound `CCSC(=S)c1c(C)[nH]n(-c2ccccc2)c1=O`, the inhibition is 1.7%.

As for `CCCCCc1c(C)c(C#N)c2nc3ccccc3n2c1-n1ccnc1C`, the inhibition was 15.8%.

As for `Cc1ccc(CSc2nn3c(=O)c(C)nnc3s2)cc1`, the inhibition is -32.1%.

For the compound `CCc1nc(SCC(=O)N2CCC(Cc3ccccc3)CC2)c2c(=O)n(C)c(=O)n(C)c2n1`, the inhibition was 34%.

For the compound `COc1ccc(/C=N/NC(=O)Nc2nonc2N)cc1`, the inhibition was -31.2%.

Consider `CC1=CN2C(=N)/C(=C/c3ccco3)C(=O)N=C2S1`, for which the inhibition is -63.4%.

As for `CCC(=O)N1CCN(c2nc(C)nc3sc(C)c(C)c23)CC1`, the inhibition was 9.5%.

Consider `CC(=O)/C(=C/c1ccccc1)C(=O)Nc1ccccc1C`, for which the inhibition is 35.2%.

Turning to `COc1ccc(CNC(=O)C(c2ccco2)N(Cc2cccs2)C(=O)Cc2cccs2)cc1` (centres undefined), the inhibition is 2%.

For the compound `CCc1ccc(/C=C(\Cl)c2nc3cc(Cl)ccc3c(=O)[nH]2)cc1`, the inhibition is -10.4%.

Regarding `O=C(Nc1ccc(O)cc1)c1cc2ccccc2c(=O)s1`, the inhibition was -2.1%.

On to `CCN(CC)C(=O)CSc1nc2ccccc2c(=O)n1OC(C)C`, for which the inhibition is 8%.

For `COc1ccc(Oc2c(C(F)(F)F)oc3cc(OCC(=O)O)ccc3c2=O)cc1`, the inhibition is 4.6%.

For the compound `O=c1cc(C(F)(F)F)[nH]c(=S)n1-c1ccccc1`, the inhibition is -3.4%.

Consider `Cc1cc(C)c(C)c(/C=C(/C#N)C(N)=S)c1C`, for which the inhibition was 14.2%.

Turning to `C/C(=N\NC(=O)c1ccccc1O)c1cccs1`, the inhibition is 69.7% (active).

Turning to `Cc1ccc(NC(=S)NNC(=O)c2c(Cl)c(C)nn2C)cc1`, the inhibition is 0%.

Take `CCC(C)NC(=O)CN(c1ccc(OC)cc1)S(=O)(=O)c1ccccc1` (centres undefined): the inhibition was -38.9%.

As to `Cc1cccc2nc(-c3ccccc3)nc(N3CCC(O)(c4ccc(Cl)cc4)CC3)c12`, the inhibition was -4.5%.

For the compound `COc1ccc(N2CC(C(=O)Nc3ccccc3C(=O)NC3CC3)CC2=O)cc1` (centres undefined), the inhibition is -5.8%.

In the case of `COc1ccc(CC(=O)Nc2ccccc2NC(=O)Cc2ccc(OC)cc2)cc1`, the inhibition is -7.4%.

For `CC1CCN(S(=O)(=O)c2ccc3c(c2)NC(=O)CS3)CC1`, the inhibition was -43.2%.

Turning to `CCc1ccc(C(C(=O)NC2CCCC2)N(C(=O)/C=C/C(=O)Nc2cc(C)on2)c2ccccc2C)cc1` (centres undefined), the inhibition was 76.7% (active).

As to `CCCOc1ccc(C(=O)C(CN2CCCC2)c2ccccc2)cc1` (centres undefined), the inhibition is 31.5%.

Turning to `COC(=O)c1cc(CSc2ncnc3sccc23)oc1C`, the inhibition is -1.8%.

As for `Cc1ccsc1/C=N/n1cnnc1`, the inhibition is -5.7%.

Take `COc1cccc(OCC(=O)Nc2ccncc2)c1`: the inhibition was -11.4%.

For `Clc1ccc(-c2cnn3c(-c4ccncc4)ccnc23)cc1`, the inhibition was 52% (active).

`Cc1c(C(=O)N2CCN(c3ccccc3F)CC2)oc2c1C(=O)CC(C)(C)C2`: the inhibition is 0%.

With `COc1ccc(OCCn2c(NC(=O)c3ccco3)nc3ccccc32)cc1`, the inhibition is 9.1%.

Take `CCCO/N=C1/C(=O)N(c2ccccc2)c2ccccc21`: the inhibition was 6.1%.

In the case of `O=S(=O)(Nc1cc(Sc2cccc3cccnc23)c(O)c2ccccc12)c1ccccc1`, the inhibition is 109% (active).

For `Cc1ccc2cc(C=O)c(Cl)nc2c1`, the inhibition was -3.3%.

With `CN(Cc1ccc2nonc2c1)Cc1nc(Cc2cccc(F)c2)no1`, the inhibition was -14.8%.

On to `COc1ccc(-c2ncccc2OC(=O)C23CC4CC(CC(C4)C2)C3)cc1OC`, for which the inhibition was -13.7%.

As to `CCOC(=O)C1CCN(Cc2cc(C(C)(C)C)c(O)c(C(C)(C)C)c2)CC1`, the inhibition is 43.8% (active).

With `CCC(NC(=O)c1ccccc1NC(=O)c1ccccc1)C(=O)NNC(=O)c1cccnc1` (centres undefined), the inhibition is -7.6%.

On to `Cc1c(CCC(=O)O)c(=O)oc2c(C)c3occ(-c4ccc(Br)cc4)c3cc12`, for which the inhibition is 27.8%.

With `O=Cc1ccc(OC(=O)CCCCC(=O)Oc2ccc(C=O)cc2)cc1`, the inhibition was 4.4%.

For the compound `COc1ccc(OCCC(=O)OCC(=O)NC(=O)NC(C)(C)C)cc1`, the inhibition is 7%.

For `Cc1cccc(NC(=S)N/N=C(\c2ccccc2)C(C)C)c1`, the inhibition was -62.9%.

Take `COc1ccc(Nc2cc(NCCCO)c([N+](=O)[O-])c3nonc23)cc1`: the inhibition is 4.8%.

As to `CCCNC(=S)NC1CC2CCC(C1)N2Cc1ccccc1` (centres undefined), the inhibition was 0.5%.

Consider `CC(=O)Nc1ccc(N=Cc2c(O)ccc3ccccc23)cc1`, for which the inhibition is -20%.

As to `Cc1ccc(C2=[N+]([O-])C3(CCCCC/C3=N\O)N(O)C2(C)C)o1` (centres undefined), the inhibition is 14.4%.

In the case of `COc1ccc(NC(=O)Nc2nnc(-c3cccs3)s2)cc1`, the inhibition is -3%.

Take `COc1ccc(/C=C/C(=O)Nc2cc(C)nn2-c2nc3ccccc3[nH]2)cc1`: the inhibition is 17.4%.

As to `CCCCC/C(=N\NC(=O)Nc1ccccc1)c1ccccc1`, the inhibition is -2.9%.

Take `NS(=O)(=O)c1ccc(NC(=S)Nc2ccn(Cc3cccc4ccccc34)n2)cc1`: the inhibition is 56.6% (active).

In the case of `O=C(CC1COc2ccccc2O1)Nc1ccccn1` (centres undefined), the inhibition was -29.1%.

Turning to `COc1ccc(C(=O)N/N=C/C(Br)=C/c2ccccc2)cc1`, the inhibition was 26.8%.

In the case of `CSc1ccc(OC2CCCCC2NS(=O)(=O)c2ccc(Cl)cc2)cc1` (centres undefined), the inhibition was 8.3%.

For the compound `Cc1ccccc1S(=O)(=O)Cc1ccc(C(=O)N2CCN(c3ccccc3F)CC2)o1`, the inhibition was 21.3%.

Take `Cc1nn(Cc2ccccc2)c(C)c1NC(=O)c1cc2nc(-c3ccco3)cc(C(F)(F)F)n2n1`: the inhibition is -2%.

As to `CCn1cc(/C=N/NC(=O)c2cc3c(ccc4ccccc43)o2)c2ccccc21`, the inhibition was 32%.

`CN(c1ccccc1)c1ccc(/C=C(\C#N)c2nnc3n2CCCCC3)cc1[N+](=O)[O-]`: the inhibition is 78.8% (active).

Regarding `CC(=O)NCc1ccc(C(=O)CCl)s1`, the inhibition was 88.3% (active).

Regarding `CN(C)c1ccc(/C=N/Nc2cccc(C(=O)O)c2)cc1`, the inhibition is 72.1% (active).

Take `CC(=O)Oc1cc(OC(C)=O)c2c(C)cc(=O)oc2c1`: the inhibition is 13.6%.

As for `O=C(Nc1nnc(-c2ccccc2)o1)C1CCCCC1`, the inhibition was -11.8%.

On to `CC(C)c1cc(NC(=O)CSc2nnc(-c3ccccc3F)n2C)on1`, for which the inhibition is 18.2%.

As to `Cc1scc(C(=O)Nn2cnnc2)c1-c1ccccc1`, the inhibition was -12.5%.

In the case of `O=[N+]([O-])c1ccc(-c2ccc(/C=N/Nc3nc(N4CCCCC4)nc(N4CCCCC4)n3)o2)cc1`, the inhibition was 7.6%.

On to `COc1ccc(S(=O)(=O)N(C)CC(=O)N2CCCC2)cc1OC`, for which the inhibition is -5.3%.

Consider `CCOc1ccc(-c2ccc(SC)nn2)cc1`, for which the inhibition was 57.2% (active).

As for `Cc1ccsc1C(=O)NNC(=O)C1C2C=CC(C2)C1C(=O)O` (centres undefined), the inhibition is 72.2% (active).

As for `Cc1ccc(C(=O)N2CCN=C2SCc2ccc([N+](=O)[O-])cc2)cc1`, the inhibition was 35.5%.

`CCc1c(C)nc(Nc2nc(C)c3cc(OC)ccc3n2)[nH]c1=O`: the inhibition was -42.8%.

Turning to `Cc1ccc(Cn2nnc3c(=O)n(Cc4cccc(C)c4)cnc32)cc1`, the inhibition is 3.6%.

In the case of `CCCCC(=O)OCC(=O)c1ccc(OCC)cc1`, the inhibition is 31.2% (active).

With `CCOC(=O)C1=C(CN2CCCCCC2)NC(=O)NC1c1ccc2c(c1)OCO2` (centres undefined), the inhibition is -36.5%.

Regarding `COc1ccc(Nc2nccc(-c3cccc(N)c3)n2)cc1`, the inhibition was 6.7%.

In the case of `COc1cc(C(=O)N2CCCCCCC2)ccc1OC1CCN(C(C)=O)CC1`, the inhibition was -27.7%.

In the case of `Cc1c(C(=O)NCCN(C)C)oc2ccc(S(=O)(=O)N3CCC4(CC3)OCCO4)cc12`, the inhibition was -12.2%.

For `CCN(CC)c1ccc(NC(=O)CN2C(=O)CC(C)(C)S(=O)(=O)c3ccccc32)c(C)c1`, the inhibition was -6.7%.

On to `CCCCn1c(SCC(=O)Nc2nnc(C)s2)nnc1-c1ccoc1C`, for which the inhibition was 8.6%.

For the compound `O=C(c1ccccc1)N1CCCCC(Cl)C1=O` (centres undefined), the inhibition is -29.3%.

In the case of `CNc1ccc(/C=C2\CSc3ccccc3C2=O)cc1[N+](=O)[O-]`, the inhibition is 73.4% (active).

In the case of `Oc1ccc(/C=N/Nc2ccnc3cc(Cl)ccc23)c(O)c1O`, the inhibition was -3.8%.

As to `CCc1nnc(NC(=O)CCC(=O)NC2CCCc3ccccc32)s1` (centres undefined), the inhibition was -15.7%.

For the compound `O=c1c2ccccc2cnn1CCOc1ccccc1`, the inhibition was 67.1% (active).

For `COc1ccc(-c2nc3c4c(ncn3n2)-c2ccccc2CC42CCCC2)cc1`, the inhibition was -3.6%.

For the compound `CCOC(=O)C1=C(Cc2ccc(OC)cc2)C(=O)c2ccccc2C1=O`, the inhibition is 3.6%.

For the compound `CC1CCCN(C(=O)CCNS(=O)(=O)c2ccc3c(c2)oc(=O)n3C)C1` (centres undefined), the inhibition was -23.9%.

For `O=C(N1CCN(c2ccccn2)CC1)C(Cl)(Cl)Cl`, the inhibition is 32.8%.

As to `Cc1cccc(NC(=S)NNC(=S)NC2CCCCC2)c1C`, the inhibition is -15.3%.

Turning to `CCN(CC)S(=O)(=O)c1cc([N+](=O)[O-])ccc1NNC(=O)Nc1ccccc1`, the inhibition is -23.4%.

Take `Cc1ccc2nc(/C(C#N)=C\c3ccc([N+](=O)[O-])o3)[nH]c2c1`: the inhibition is 0.5%.
